Bioassay records: PubChem BioAssay, several laboratories
Rows were chosen to be rich in hits. Some 4% of all compounds tested hit in one or more screens of this group.
GDH-TPI inh: inhibits GDH-TPI coupling enzymes, artifact for Mtb FBA screen; GDH-TPI coupled enzyme counterscreen, NADH absorbance; inhibition, % at 4.8 µM; 360,000 compounds, 1.2% hits; in the data active = inhibition above about 30%;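 also: 0% = DMSO wells and 100% = wells lacking the enzyme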
Mtb betalactam: beta-lactam sensitization of Mtb H37Rv; M. tuberculosis H37Rv growth with meropenem, percent inhibition; inhibition, % at 25 µM; AID 434955; 330,000 compounds, 0.27% hits;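 also: growth measured after seven days incubation then overnight dye step; 0% = bacteria only wells and 100% = bacteria with antibiotic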
Mtb UGM inh: blocks M. tuberculosis UGM enzyme. P9WIQ1. purified UGM, fluorescence polarization probe displacement. inhibition, % at 10 µM. 320,000 compounds, 0.06% hits. AID 504406; in the data active = inhibition above about 10%, passing the limit was not always enough
Mtb FBA inh: Mtb fructose-bisphosphate aldolase inhibition; P9WQA3; purified M. tuberculosis FBA, fluorescence read-out; inhibition, % at 1 µM; 360,000 compounds, 2.3% hits; AID 588726; in the data active = inhibition above about 27%;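 also: 0% = vehicle and 100% = reference inhibitor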
RecA splice inh: inhibitors of M. tuberculosis RecA intein splicing. P9WHJ3. cell-free RecA intein splicing, fluorescence. inhibition, % (no concentration beside the values). 290,000 compounds, 0.75% hits. AID 2221; in the data active = inhibition above about 30%;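 also: 0% = vehicle wells and 100% = reference inhibitor control wells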
Rv3671c protease: inhibits the M. tuberculosis serine protease Rv3671c | 320,000 compounds, 0.048% hits | inhibition, % at 5.96 µM | P9WHR9; in the data active = inhibition above about 38%;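 also: extracellular domain of Rv3671c used as enzyme; 0% = enzyme with DMSO and 100% = no enzyme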
Target sequence (P9WHR9 whole entry, looked up, the tested form may be a part): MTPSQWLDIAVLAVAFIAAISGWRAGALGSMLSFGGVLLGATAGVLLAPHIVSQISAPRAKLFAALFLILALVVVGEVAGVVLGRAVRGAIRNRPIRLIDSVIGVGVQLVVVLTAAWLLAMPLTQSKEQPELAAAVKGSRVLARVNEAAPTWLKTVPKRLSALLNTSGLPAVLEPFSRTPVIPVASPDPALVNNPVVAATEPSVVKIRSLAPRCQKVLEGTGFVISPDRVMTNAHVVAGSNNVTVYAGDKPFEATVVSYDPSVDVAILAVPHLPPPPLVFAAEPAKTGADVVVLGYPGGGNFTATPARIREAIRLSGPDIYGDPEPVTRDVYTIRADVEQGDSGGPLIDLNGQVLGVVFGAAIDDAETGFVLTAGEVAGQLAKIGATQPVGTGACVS
GFP chromo cs: counter-screen: blocks GFP chromophore formation. shares compounds with RecA splice inh. cell-free GFP chromophore formation, fluorescence. EC50, µM. 2,100 compounds, 83% hits
* marks the source's active call; other numbers are inactive results; . = not tested or not shown; + = active, no number. Unless noted, no rule for the calls is given here.

SMILES	GDH-TPI inh	Mtb betalactam	Mtb UGM inh	Mtb FBA inh	RecA splice inh	Rv3671c protease	others
COc1ccc(-n2c(SCC(=O)N(C)C3CCS(=O)(=O)C3)nc3ccc(O)cc3c2=O)cc1OC (stereo unspecified)	3	-5	-6	3	.	-1
CCSc1nnc(NC(=O)c2ccco2)s1	28	4	1	1	-2	7
COc1ccc2nc3ccccc3nc2c1N	2	11	3	2	64*	-20	GFP chromo cs=40*
O=C(NCc1ccc2c(c1)OCO2)c1nc(S(=O)(=O)Cc2ccccc2)ncc1Cl	2	16	-2	-4	53*	-3	GFP chromo cs=14*
COc1ccc(CCNC(=O)COC(=O)c2ccc(C)s2)cc1	-3	-2	-2	2	.	-6
CCCc1[nH]nc2c1C(c1cn[nH]c1-c1ccc(F)cc1)C(C#N)=C(N)O2 (stereo unspecified)	11	9	-1	0	81*	-7	GFP chromo cs=7.1*
CC(C)NC(=O)CC1C(=O)N(Cc2ccccc2)C(C)c2nc3ccccc3n21 (stereo unspecified)	6	1	-4	-1	0	1
Cn1c(=O)c(=O)n(C)c2cc(S(=O)(=O)N3CCCCC3)ccc21	-3	0	2	-1	.	-3
COc1ccc(S(=O)(=O)Nc2ccc(O)c3ccccc23)cc1	20	30	-1	1	96*	-75	GFP chromo cs=0.14*
N=c1n(Cc2ccccc2)c2ccccc2n1CC(O)COc1ccc(Cl)cc1Cl (stereo unspecified)	-2	.	.	-7	32*	.	GFP chromo cs=>38
Cc1cccc(C(=O)NNC2=CC(=O)CC(C)(C)C2)c1O	37*	2	1	5	-2	3
Cn1c(=O)c2cc(NC(=S)NCc3ccccc3F)ccc2n1Cc1ccc(F)cc1	9	.	.	12	.	.
Cc1ccc(C(=O)OCC(=O)NCC2CCCO2)c(C)c1 (stereo unspecified)	0	3	2	1	-1	7
COC(=O)c1ccccc1NC1=C/C(=N\S(=O)(=O)c2cccs2)c2ccccc2C1=O	16	96	4	-1	81*	-88	GFP chromo cs=0.1*
Cc1ccc(N(NC(=O)C(O)(c2ccccc2)c2ccccc2)C(=O)CCl)cc1	-5	98	2	-2	66*	-7	GFP chromo cs=7.3*
O=S(=O)(Nc1ccc(-n2cnnn2)cc1)c1ccc(F)c(F)c1F	-6	-1	1	5	30*	-5	GFP chromo cs=>38
COc1c(C)cccc1C(=O)NC(=S)Nc1ccccc1N1CCCC1	7	99	-2	1	0	-5
O=C(N/N=C/c1ccncc1)c1cccc(N/N=C/c2ccncc2)c1	16	-6	-2	-3	-1	0
CC(C)c1ccc(NC2CCCN(C(=O)c3ccsc3)C2)cc1 (stereo unspecified)	7	11	1	4	2	-4
CCOC(=O)/C=c1/s/c(=C/c2ccccc2OC)c(=O)n1CC(=O)N1CCOCC1	25	.	.	-1	.	.
COC(=O)c1ccccc1NC(=O)C(C)n1nc(C)c2c(C)n(-c3ccccc3)nc2c1=O (stereo unspecified)	2	-3	0	7	97*	-6	GFP chromo cs=>38
Cc1cccc(Nc2cc(=O)n(C)c(=O)n2C)c1	11	.	.	0	.	.
O=C(CCl)Nc1cc(-c2ccccc2)nn1-c1ccccc1	2	99	0	0	62*	1	GFP chromo cs=40*
CCCC(=O)OCCNc1cc(Sc2nccn2C)c2nonc2c1[N+](=O)[O-]	2	101	-3	-7	90*	-1	GFP chromo cs=3.9*
Oc1cccc(C=Nc2cccc3ccccc23)c1O	20	60	4	0	31*	-38	GFP chromo cs=15*
SMILES	GDH-TPI inh	Mtb betalactam	Mtb UGM inh	Mtb FBA inh	RecA splice inh	Rv3671c protease	others
Fc1c(F)c(F)c(SCn2cc(Br)cn2)c(F)c1F	2	-7	-2	-2	.	4
Cc1csc(SCC(=O)Nc2cc([N+](=O)[O-])ccc2F)n1	6	2	-3	-1	.	-6
O=C(N/N=C/c1ccc([N+](=O)[O-])o1)C(=O)Nc1ccc(C(=O)O)cc1	24	100	5	-3	-9	4
CCOc1cc(C(c2c(C)[nH][nH]c2=O)c2c(C)[nH][nH]c2=O)ccc1OCc1ccc([N+](=O)[O-])cc1	9	-13	-1	4	99*	-11	GFP chromo cs=0.33*
O=C(NCC1CCCN1S(=O)(=O)c1cccs1)C(=O)Nc1ccccc1Cl (stereo unspecified)	3	-5	0	-1	0	-8
CCCNC(=O)NC(=O)COC(=O)c1oc2ccc(OCC)cc2c1C	4	-6	-1	23	-6	3
CC(/C=N/NC(=O)c1nnn(-c2nonc2N)c1C(C)C)=C\c1ccccc1	33*	-4	0	3	6	-19
COc1ccc(-c2[nH]ncc2CN(CCO)CC23CC4CC(CC(C4)C2)C3)c(OC)c1	3	-11	-1	0	1	9
